The sample as a whole holds a higher share of hits than the screen did.
Pf Dd2 growth – qHTS Primary assay for Inhibitors of Plasmodium falciparum Dd2 growth in vitro; actives 4.3% (n = 120,000); P. falciparum Dd2 growth, SYBR Green, 72 h; Potency, µM (series often up to 28.9 µM), usual class: inhibitors; active = well fitted inhibition curve with a large enough effect; also: nearly all actives have a fitted effect of over 65% in size
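Infected erythrocytes (Dd2, 0.3% parasitemia, 2.5% hematocrit final) are added to compound in RPMI-1640/Albumax II medium, grown 72 h at 37C in low oxygen, then lysed with saponin/Triton-X containing SYBR Green and read by fluorescence.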
A number is an active result; i = inactive; [ ] = dose if it differs, or a comment.

SMILES | Pf Dd2 growth
CN(C)C[C@@H]1CN(c2ccccn2)C[C@H]1NC(=O)NC(C)(C)C | i
O=C(COc1ccc(F)cc1)N1CCC(c2nc(CCOCC3CC3)no2)C1 (stereo not drawn) | i
CCN(Cc1ccccc1)Cc1c(O)ccc2c(=O)c(-c3ccccc3)c(C(F)(F)F)oc12 | 6.3µM
COc1ccc(CNC(=O)CC[C@]23CC[C@](C)(O)C[C@H]2C(C)(C)C[C@@H]3NC(=O)c2cccs2)cc1 | i
Cc1ccc(NC(=O)N2CCC(CCNC(=O)C3CC3)CC2)cc1F | i
CCN1C(=O)c2ccccc2Sc2ccc(NC(=O)N3CCN(c4cc(C)ccc4C)CC3)cc21 | i
O=C(NC1CCCCC1)[C@@H]1C[C@@H](O)CN1C1CCN(C(=O)c2ccoc2)CC1 | i
CCN1C(=O)CCC2(C(=O)NC(C)C)CCCC=C12 (stereo not drawn) | i
CCc1noc(CN2CCOc3c(O)cc(-c4ccccc4C)cc3C2)n1 | i
O=C(Nc1ccc(F)cc1)Nc1csc2c1CCCC2 | 10µM
COc1cccc(C2C(C(=O)Nc3ccccc3)=C(C)Nc3nc(-c4ccccc4)nn32)c1 (stereo not drawn) | i
CN(C(=O)Cc1cccc(Cl)c1)C1CCc2ccccc21 (stereo not drawn) | i
O=C(NC(=O)c1ccccc1)Nc1ccc(-c2cc(C(F)(F)F)nn2-c2ccccc2)cc1 | i
Cc1ccc(-c2nc(CNC(=O)C3(N)CC3)[nH]c2-c2ccccn2)cc1 | i
O=C(CC1C(=O)NCCN1Cc1ccc(-c2ccccc2)cc1)NCc1ccco1 (stereo not drawn) | i
CCOc1cc(C2C(C(=O)OC)=C(C)NC3=C2C(=O)c2ccccc23)c(Br)cc1O (stereo not drawn) | i
CC1CCCCN1C(=O)CSc1nnc(-c2ccccc2Cl)o1 (stereo not drawn) | i
O=C(C[C@@H]1C[C@H]2O[C@H](CNCc3ccncc3F)[C@@H](O)[C@H]2O1)N1CCC(F)(F)C1 | i
CN(C)C[C@H]1O[C@@H]2C[C@@H](CC(=O)N3CCOCC3)O[C@@H]2[C@@H]1O | i
Cc1nc(N2CCC(NC(=O)Cc3ccc(F)cc3)CC2)cc(C(F)(F)F)n1 | i
COc1ccc(-c2coc3c2c(C)cc2oc(=O)c(C)c(C)c23)cc1 | i
CN(C)C(=O)c1n[nH]c2c1CN(C(=O)c1ccccc1C(F)(F)F)CC2 | i
Cc1ccsc1CN(Cc1ccco1)C(=O)c1ccc(Cl)cc1 | i
O=C1CC(c2c(F)cccc2Cl)c2c(ccc3ccccc23)N1 (stereo not drawn) | i
COc1cccc2cc(-c3nc(Nc4cccc(C)c4C)sc3C)c(=O)oc12 | i
SMILES | Pf Dd2 growth
Cn1cc(CN2C[C@H](C(=O)Nc3ccc(F)cc3)C[C@@H]2c2cccc(C(F)(F)F)c2)cn1 | i
COc1ccc(N2CCN(C(=O)CN3CC4CC(C3)[C@H]3CCCC(=O)N3C4)CC2)cc1 (stereo partly drawn) | i
COc1ccccc1CN1CCC(CNC(=O)c2cnn(-c3ccc(Cl)cc3)c2C2CCN(C(=O)OC(C)(C)C)CC2)CC1 | 1.3µM
COc1ccc(N2CCN(c3nc(C(=O)NC4CC4)cs3)CC2)cc1 | i
Cc1c(Cl)cccc1NC(=O)CN(CCc1ccccc1)S(=O)(=O)c1ccccc1 | i
COc1ccc(Cn2ccc3nc(C)c(C(=O)Nc4ccc(F)cc4)cc3c2=O)cc1 | i
CCc1cccc(CC)c1NC(=O)C1CCC(CNS(=O)(=O)c2cccc3nsnc23)CC1 (stereo not drawn) | 3.2µM
O=C1NCN(Cc2ccc(Cl)cc2)C12CCN(Cc1ccsc1)CC2 | 8.9µM
Cc1ccc(NC(=O)c2cc(S(=O)(=O)NC3CCCCCC3)ccc2F)cc1F | 4.5µM
COc1ccc(C2Cn3nnc(C(=O)NCc4ccc(SC)cc4)c3CO2)cc1 (stereo not drawn) | i
CC1=C[C@@H](CNC(=O)N2CCOCC2)[C@H](C(C)C)C[C@H]1Cc1nc2ccccc2[nH]1 | i
COc1ccc(C)cc1-n1c(-c2ccc(Cl)cc2)cc2c1CC(C)(C)CC2=O | 1µM
COc1cc(C(=O)N2CCCN(c3cc(-c4ccc(C)c(C)c4)[nH]n3)CC2)cc(OC)c1OC | i
Cc1cc(F)ccc1OC1CN(CC2CC2)C1 | i
Cc1ncccc1OC1(C(=O)N2CCCC2c2nc(C(C)C)no2)CCNCC1 (stereo not drawn) | i
CCCn1cc(-c2ccncc2)cc1C(=O)NCc1ccc(C)o1 | i
CCC1c2nccn2CCCN1C(=O)c1ccc2ncccc2c1 (stereo not drawn) | i
Cc1cc(C(=O)N2CCC(Oc3ccccc3)C2)n(C)n1 (stereo not drawn) | i
COCCOc1cc(=O)n2c(c1C(=O)NC1CCC1)CCOCC2 | i
CCN(CC)Cc1cnc2c(C(=O)NCCc3cnccn3)cnn2c1 | i
CC(C)CCNC(=O)CCc1nnc(-c2ccc(OC(C)C)cc2)[nH]c1=O | i
Nc1cc(N2CCC(Oc3ccc4c(c3)OCO4)(C(=O)O)CC2)ncn1 | i
Cn1nnnc1SCCNCc1ccc(F)cc1 | i
Cc1nn2c(c1-c1ccccc1OCc1ccccc1)N(C(=O)CCc1cccnc1)CCC2 | i
COc1ccc(OCc2nc(C3CN(C(=O)Nc4cccc(F)c4)C3)no2)cc1 | i
SMILES | Pf Dd2 growth
COc1cncc(Nc2cnc3ccc(N(C)Cc4ccc(F)cc4)nn23)c1 | i
c1ccc2c(c1)CCN2c1nccnc1OC1CCNC1 (stereo not drawn) | 7.9µM
Cc1nc2ncnn2c(C)c1CCC(=O)N1CCN(c2cccc(Cl)c2)CC1 | i
CC(C)(C)C(=O)Nc1nc2c(s1)C[C@@H]1[C@](C)(CO)[C@H](O)CC[C@@]1(C)[C@@H]2CC(=O)Nc1cccc(O)c1 | 8.9µM
NC(=O)c1ccc(CC2CCN(C(=O)C3CCC3)CC2)cc1 | i
COc1ccc(N2C(=O)CCSC23C(=O)N(Cc2ccc(F)cc2)c2ccccc23)cc1Cl (stereo not drawn) | 11µM
Cc1nc(CN2C[C@H](C(=O)N3CCN(CCO)CC3)C[C@@H]2c2ccc(F)cc2)cs1 | i
N#Cc1cccc(C(=O)N2CCOCCNC(=O)[C@@H]3CCC[C@@H]32)c1 | i
Cc1ccc(OCc2nc(C3CN(C(=O)c4cc5ccccc5[nH]4)C3)no2)cc1 | i
Cn1cc(S(=O)(=O)c2ccccc2)c(=O)c2cc(F)c(N3CCN(c4ccccc4)CC3)cc21 | 7.1µM
COC1CN(c2ccc(C)cc2)C12CCN(C(=O)c1nccc3ccccc13)CC2 (stereo not drawn) | i
CCn1c(C2CCN(C(=O)CCNC(=O)c3ccc(F)cc3)CC2)n[nH]c1=O | i
COc1ccc(-n2c3c(cc(-c4nc(-c5ccc(Cl)cc5)cs4)c2=O)C(=O)CC(C)(C)C3)cc1Cl | i
CCN1CCCC1CNC(=O)Cn1nc2c(cc1=O)CCCC2 (stereo not drawn) | i
Cc1cc(C)c2c(=O)c3c(oc2c1)C(=O)N(Cc1ccco1)C3c1ccccc1F (stereo not drawn) | i
Cc1ccccc1C(=O)Nc1cccc(NC(=O)c2ccc(C(C)(C)C)cc2)c1 | 13µM
COc1ccc(-n2nc(C(=O)N(C)c3cccc(C(F)(F)F)c3)c3c4ccccc4n(C)c3c2=O)cc1 | i
CC(C)n1cc(CN2CCC(CO)(Cc3ccccc3Cl)CC2)cn1 | i
COc1ccc(-c2nc3cnccn3c2NCCC(=O)O)cc1 | i
c1cnc2c(c1)ncn2C1CC1 | i

Assay outcomes: PubChem BioAssay, National Center for Advancing Translational Sciences (NCATS)
